Results on 19 compounds are retold here after PubChem BioAssay AID1434 (Sanford-Burnham Center for Chemical Genomics, 2008).

SMILES strings stand for the structures. About 1,600 (0.73%) of roughly 220,000 compounds were called active.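 How the source made its calls: active means mean inhibition across duplicate retests at 20 µM reaching about 50% (limit read from the data); inactive means the rest, inconclusive results apart.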 What follows is part of a selection rich in actives, with near analogues and random picks from the rest.

The target in the assay is Runt-related transcription factor 1 (Homo sapiens) + Core-binding factor subunit beta (Homo sapiens) (UniProt Q01196+Q13951). As to the kind of experiment: inhibitors of RUNX1 Runt–CBFb-SMMHC binding, primary screen, biochemical, FRET, Cerulean-Runt, Venus-CBFb-SMMHC, uHTS (AID 1434).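 Further: 0% = DMSO wells and 100% = wells with excess untagged CBFb-SMMHC; inhibitors lower the FRET ratio by blocking Runt binding to CBFb-SMMHC.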 The conditions noted are these: Cerulean-Runt/Venus-CBFb-SMMHC FRET ratio 530/480, 1 h, at 20 µM, stronger effect = higher value.
Chain of Runt-related transcription factor 1 (Homo sapiens) + Core-binding factor subunit beta (Homo sapiens) (Q01196 whole entry, looked up): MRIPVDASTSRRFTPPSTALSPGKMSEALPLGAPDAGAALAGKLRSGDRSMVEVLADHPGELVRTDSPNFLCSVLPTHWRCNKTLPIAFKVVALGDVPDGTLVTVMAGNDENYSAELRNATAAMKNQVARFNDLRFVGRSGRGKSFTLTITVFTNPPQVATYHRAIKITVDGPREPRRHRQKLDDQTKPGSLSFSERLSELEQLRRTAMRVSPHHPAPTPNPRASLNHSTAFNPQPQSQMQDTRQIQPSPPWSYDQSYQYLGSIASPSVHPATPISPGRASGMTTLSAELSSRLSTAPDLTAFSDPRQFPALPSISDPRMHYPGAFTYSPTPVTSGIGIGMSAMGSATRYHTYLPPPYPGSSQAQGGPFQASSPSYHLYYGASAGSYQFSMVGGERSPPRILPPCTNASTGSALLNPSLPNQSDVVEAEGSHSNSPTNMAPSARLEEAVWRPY
Chain of Runt-related transcription factor 1 (Homo sapiens) + Core-binding factor subunit beta (Homo sapiens) (Q13951 whole entry, looked up): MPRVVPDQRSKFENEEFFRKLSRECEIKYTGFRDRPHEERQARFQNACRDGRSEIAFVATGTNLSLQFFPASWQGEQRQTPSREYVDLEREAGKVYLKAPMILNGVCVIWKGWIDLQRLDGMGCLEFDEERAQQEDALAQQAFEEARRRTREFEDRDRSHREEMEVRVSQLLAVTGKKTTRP

As to `CCOC(=O)c1oc2c(CN3CCN(CCO)CC3)c(O)c(CC)cc2c(=O)c1-c1nc2ccccc2s1`, the inhibition is 47.8% (inactive).

Take `CCCn1c(=NC(C)=O)c(C(=O)OCC)cc2c(=O)n3ccccc3nc21`: the inhibition is 58.9% (active). In addition, where the note is “retest duplicate average”, the inhibition stood at 115%.

In the case of `Cc1ccc(NC(=O)C2(N3CCC3=O)CCCCC2)cc1`, the inhibition is 3.4% (inactive).

As to `N#Cc1cnn2cc(CCN3CCOCC3)c(-c3ccc(F)cc3)nc12`, the inhibition was -1.8% (inactive).

Take `Cc1c(CCC(=O)O)c(=O)oc2cc3occ(-c4ccccc4)c3cc12`: the inhibition is -3.4% (inactive).

`Cc1ccc(Cl)cc1NC(=O)c1ccccn1`: the inhibition is -0.3% (inactive).

Take `O=[N+]([O-])c1cccc(-c2nnc3c4ccccc4c4ccccc4n23)c1`: the inhibition was 2.3% (inactive).

`N#CC1=C(N)N(c2ccccc2)C2=C(C(=O)CCC2)C1c1ccccc1` (configuration not stated): the inhibition is 29.5% (inactive).

`COc1ccc(-n2c(C)nn(CC3CC3)c2=O)cc1`: the inhibition was -6% (inactive).

Take `O=C(COc1cccc(F)c1)Oc1ccc(C(=O)c2ccccc2)cc1`: the inhibition was 0.2% (inactive).

`COc1cc(C(=O)N2C(=O)c3cccc(N)c3C2=O)cc(OC)c1OC`: the inhibition was 87.1% (active). Also, the inhibition (retest duplicate average) was determined as 51.3%.

Consider `O=C(O)CCCCCCCCCC[n+]1ccccc1`, for which the inhibition was -2.3% (inactive).

Consider `CCOC(=O)c1c(C)c(C(=O)NCCc2ccc(S(N)(=O)=O)cc2)c(C)n1CC`, for which the inhibition was -1.6% (inactive).

Consider `CCCNC(=O)c1c(N)n(-c2ccc(S(N)(=O)=O)cc2)c2nc3ccccc3nc12`, for which the inhibition was 80.5% (active). Further, where the note is “retest duplicate average”, the inhibition was 104%.

For `COC(=O)COc1ccc2oc(=O)cc(C)c2c1`, the inhibition was 0.6% (inactive).

`COc1ccc(C2/C=C\CN(CC(C)C)CC(=O)N2Cc2ccc(F)cc2)cc1` (configuration not stated): the inhibition is 0.3% (inactive).

In the case of `COc1cc(/C=N/NC(=S)Nc2cccnc2)cc(OC)c1O`, the inhibition is 3% (inactive).

As to `CCN(CC)c1ccc2cc(C(N)=O)/c(=N\NC(=O)c3ccncc3)oc2c1`, the inhibition was -128% (inactive).

Consider `N#CCc1ccc(OC(=O)c2cccnc2)cc1`, for which the inhibition was 3% (inactive).

As a reminder, the inhibition is the drop in the measured response relative to a control, in per cent.
